6 molecules from publication PMC12136788 can be followed below.

The labels stand for the following.
B1: chr20:54218986:54219149:+|CDS|ENSG00000101132|unk|FALSE|unique (ssRNA)
RNA: GGGAGUUCUACAGUCCGACGAUCAAAUUUGCAAGAAGAAAUUGACGCCUUAGAAUCCAGAGUGGAAUCAAUUCAGCGAGUGUUAGCAGAUUUGAAAGUUCAGUUGUAUGCAAAAUUCGGGAGCAACAUAAACCUUGAAGCUGACAACAGAGGAUUGAGCAUCA
B2: chr5:136988535:136988636:-|CDS|ENSG00000152377|msi1|total|mutant (ssRNA)
RNA: GGGAGUUCUACAGUCCGACGAUCGGAAAGCAUCAGGCUUGGUGGCAGCUGAGAUAUGCCUUUUGUUUGGCAGGGUUUGACACCCGCAUCCUGCCCAUCUGCAAGGACUCCCUGGGCUGGAUGUUCAACAAGUUGGACAUGAACCAACAGAGGAUUGAGCAUCA
B3: ENSG00000107863:be:win_3301|CDS|ENSG00000107863|bound_else_gene|NA|bound_elsewhere_windowed (ssRNA)
RNA: GGGAGUUCUACAGUCCGACGAUCAAGGAAGAGUCGGAAAGGAAACUUCUCAGUAAAGAUGAUACCAGUCCCCCAAAAGACAAAGGCACAUGGAGAAAAGGCAUUCCAAGUAUCAUGAGAAAGACAUUUGAGAAAAAGCCAACUCAACAGAGGAUUGAGCAUCA
B4: ENSG00000136451:be:win_2301|3pUTR|ENSG00000136451|bound_else_gene|NA|bound_elsewhere_windowed (ssRNA)
RNA: GGGAGUUCUACAGUCCGACGAUCAAAAAUCUACAAAUUGUGUUUUGCUAAGAAAAGCCUCAACUGACAGAGGAGAAGUCAAGUGUGUGGACAGGCAAGCUCCUAAUAAACAGAGUCCAGUGGGAUUCCUAUUUAGGAGCCAAGCAACAGAGGAUUGAGCAUCA
B5: chr10:123166816:123166917:+|3pUTR|ENSG00000154473|unk|FALSE|unique (ssRNA)
RNA: GGGAGUUCUACAGUCCGACGAUCAAAAACUUAAAGGUAUAUUAGCAGGUUAGCCUUUGUUCUGUGGGAGAUCCAGGCCUUGUUAGAAGGACCAAGGCCAGAAUGCCCAGUUUAGCCUUAGCAUUCAAACCCUUCAUUGUUUUUCAACAGAGGAUUGAGCAUCA
B6: chr12:48653210:48654175:-|three_prime_utr|ENSG00000139620|control|control|control (ssRNA)
RNA: GGGAGUUCUACAGUCCGACGAUCGCACCAUUGUCUCAGAGUGGAUUGGCUACUGCAAAUGGGAAGCCAGAACCCACUUCUAUUAGUUGAUAGUUUGGGGAACCAUUUUACUUUGGUGGAUUUAAAUUUCUCGUUCUUCAAAGACAACAGAGGAUUGAGCAUCA

The full ranking holds about 5,800 sequences; the median of “enrichment r” is about 0.54, and the highest 2% start at about 16. The sample as a whole holds a higher share of the highest values than the screen did.

Chain of MSI1 full-length (Q61474 whole entry): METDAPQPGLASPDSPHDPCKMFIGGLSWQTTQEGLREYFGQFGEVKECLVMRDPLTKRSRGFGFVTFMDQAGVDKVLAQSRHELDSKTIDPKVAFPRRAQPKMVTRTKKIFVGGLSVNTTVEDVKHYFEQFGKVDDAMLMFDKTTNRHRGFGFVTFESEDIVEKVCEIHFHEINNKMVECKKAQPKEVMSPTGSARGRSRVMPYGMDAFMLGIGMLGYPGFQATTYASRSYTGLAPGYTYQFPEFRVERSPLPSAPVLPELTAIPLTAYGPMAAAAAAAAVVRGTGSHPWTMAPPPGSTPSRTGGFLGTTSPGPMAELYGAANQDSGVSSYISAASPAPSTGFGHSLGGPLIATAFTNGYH

The experiment concerns the target MSI1 full-length (mouse, UniProt Q61474 1-362). Description: nsRBNS (natural sequence RNA bind-n-seq); RBNS binding buffer (assumed for nsRBNS): 25 mM Tris pH 7.5, 150 mM KCl, 3 mM MgCl2, 0.01% Triton X-100, 500 ug/ml BSA, 20 U/ml SUPERase-In, 4 C; UNK is unkempt and MSI1 is Musashi-1; names of the RNAs are library labels; protein concentration not given here; high values mean tight binding.
In the case of B1, the binding signal was found to be 0.378 enrichment R.
In turn, B2 yielded a binding signal of 0.511 enrichment R.
Regarding B3, the binding signal came to 0.359 enrichment R.
Under B4 stands 0.431 enrichment R.
Under B5 stands 5.77 enrichment R.
With B6, the binding signal is 0.61 enrichment R.
